# Sampled rows, rich in hits. Any-hit rate of the full collection: about 5.9%.
# HepG2 viability: counter-screen for TGF-b inhibitors: cytotoxicity in HepG2 cells. AID 588856. Potency, µM (titrated, usually from 46.1 µM), actives largely listed as cytotoxic. HepG2 CAGA-GFP viability, ATP luminescence, 18 h. hit rate 0.76% among 410,000
#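 CellTiter-Glo luminescence gave cytotoxicity after 18 hours at 37 degrees C. The cells were HepG2 CAGA-GFP in 1% FBS DMEM, stimulated with 500 pg/mL TGF-beta after compound addition. %Activity was normalised to no-cell wells (complete cell-killing) and DMSO (no toxicity), and curves were fitted and classified.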
# KB-V1 cytotox: KB-V1 MDR subline cytotoxicity. hit rate 3.4% among 400,000. AID 1347076. Potency, µM (doses to about 46.1 µM), usual class: cytotoxic. KB-V1 MDR cells viability, CellTiter-Glo, 72 h; further: nearly all actives have a fitted effect of over 60% in size
#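 KB-V1 cells (P-gp-expressing MDR subline of KB-3-1) in phenol-red-free DMEM with 10% FBS were exposed to library compounds over a concentration series for 72 h at 37 degrees C. Viability read by CellTiter-Glo luminescence; concentration-effect curves fitted after normalization.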
# KB-3-1 tox: kills parental KB-3-1 adenocarcinoma cells. KB-3-1 viability, CellTiter-Glo ATP luminescence, 72 h. hit rate 1.4% among 400,000. AID 1347075. Potency, µM (titrated, usually from 46.1 µM), most hits filed as cytotoxic; further: nearly all actives have a fitted effect of over 60% in size
#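 72 h, 37 °C compound treatment of KB-3-1 parental cells; CellTiter-Glo added, 10 min, luminescence read. Data corrected against DMSO-only plates and normalized before curve fitting.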
# ATXN2 expr inh: inhibitors of ATXN2 expression; HEK-293 ATXN2-luciferase reporter, luminescence, 24 h; Potency, µM (top dose mostly 57 µM), hits mostly inhibitors; hit rate 0.72% among 360,000; AID 1745845; further: nearly all actives have a fitted effect of over 55% in size
#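 ATXN2-luciferase reporter cells (luciferase flanked by upstream and downstream ATXN2 gene portions) were treated 24 h at 37 °C with compounds at up to 57 uM. SteadyGlo luminescence gave expression; GF-AFC fluorescence gave viability.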
# TGFb inhibitor: TGF-b pathway inhibition. HepG2 CAGA-GFP TGF-b/SMAD3 reporter, GFP fluorescence, 18 h; TGF-beta stimulated, 500 pg/mL final. Potency, µM (top dose mostly 46.1 µM), usual class: inhibitors. hit rate 1.2% among 410,000. AID 588855; further: nearly all actives have a fitted effect of over 65% in size
#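 Using HEPG2 CAGA-GFP reporter cells at 1000 cells/well, we pinned test compounds, stimulated with recombinant TGF-beta (500 pg/mL final) and measured total well GFP after 18 h.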
# ATXN viability: cell viability loss in ATXN counter-screen. AID 651635. Potency, µM (titrated, usually from 56.7 µM), actives largely listed as cytotoxic. S2 cells (HEK-293 line with an ATXN2-luciferase reporter) viability, CellTiter-Fluor protease fluorescence, 24 h. hit rate 0.49% among 400,000; further: nearly all actives have a fitted effect of over 40% in size
# Numbers stand for hits; – = inactive; ? = inconclusive; · = no result given. The call rests on the fitted dose curve; in most records, active means well fitted curve in the direction sought with a large enough effect; inconclusive means small, poorly fitted or top-dose-only effect, or another doubt; inactive means no such curve, though single readings can be large; an effect the other way counts as inactive or inconclusive.
SMILES,HepG2 viability,KB-V1 cytotox,KB-3-1 tox,ATXN2 expr inh,TGFb inhibitor,ATXN viability
CC1=NC(=O)C(N=Nc2cccc(C(=O)O)c2)N1c1ccccc1 (stereo not given),–,–,–,8.9µM,–,?
Cc1cccc(NC(=S)N(CCCN2CCCC2)Cc2cccn2Cc2ccc(Cl)cc2)c1,–,?,?,31.6µM,?,·
COc1cc(Nc2nc(SCc3ccccc3Cl)nc3ccccc23)cc(OC)c1,–,·,·,·,11.2µM,·
COc1cc(-c2n[nH]c(=S)n2-c2ccccc2C(F)(F)F)cc(OC)c1OC,–,–,–,–,–,–
O=C(CCCN1C(=O)c2cccc3cccc(c23)C1=O)N1CCN(c2ccccc2O)CC1,–,6.5µM,?,–,–,–
Cn1cnc([N+](=O)[O-])c1Sc1ncnc2nc[nH]c12,–,?,1.84µM,–,–,?
CCN1CCCC1CN(Cc1cc2ccc(C)cc2[nH]c1=O)C(=S)Nc1ccccc1OC (stereo not given),–,–,?,–,?,–
Cc1cccc(NC(=O)CSCC(=O)Nc2ccccc2N2CCCCC2)c1,–,16µM,?,–,?,–
CCC(=O)Oc1c(C(=O)CC)cc2c(C)cc(=O)oc2c1C,–,16µM,–,–,–,·
Cc1ccc(C(=O)COC(=O)C2C3C=CC(C3)C2C(=O)OCC(=O)c2ccc(C)c(C)c2)cc1C (stereo not given),–,16µM,?,–,?,–
CC1CCN(C2CCN(C(=O)c3ccccc3F)CC2)CC1,11µM,–,–,–,–,–
COc1cc(-c2nnc(-c3cccs3)o2)cc(OC)c1OC,–,?,–,–,–,–
COc1ccc(Cl)cc1-c1cc2c(c(OC)c1)OCCN(Cc1cccn1-c1nccs1)C2,·,·,·,·,·,–
O=C1NC(c2ccc(Cl)cc2)Nc2ccccc21 (stereo not given),–,–,–,–,–,–
Cc1ccc(Nc2cc(-c3cccc(N4C(=O)c5ccccc5C4=O)c3)ncn2)cc1NS(C)(=O)=O,·,·,·,–,·,·
Clc1ccccc1OCCn1cnc2ccccc21,–,21µM,–,–,–,–
CCN(Cc1ccccc1)c1ccc(/C=N/NS(=O)(=O)c2cccc([N+](=O)[O-])c2)cc1,–,16µM,–,–,–,–
C=CCOc1c(Cl)cc(CNc2ccc(N(C)C)cc2)cc1OC,–,5.2µM,?,–,?,?
O=C(SCc1c(O)c2ccccc2oc1=O)c1ccccc1,–,–,–,·,–,–
COc1ccc(-n2cc(-c3ccccc3)[nH]c2=S)c(OC)c1,–,–,16.4µM,–,–,–
O=C(NC(=S)NNC(=O)c1cccs1)c1ccccc1,–,–,?,–,–,–
CCOC(=O)c1ccc(N2C(=O)c3n[nH]c(C)c3C2c2ccc(O)cc2)cc1 (stereo not given),–,–,–,–,–,–
COC(=O)c1sc2ccccc2c1S(=O)(=O)N1CCN(c2ccc(C(C)=O)cc2)CC1,–,–,–,–,–,–
CCOc1ccc(NC(=O)CN(C)C(=O)CSCc2ccc(C)cc2)cc1OCC,5µM,?,–,–,–,–
OC(c1ccccc1)(c1ccccc1)C1CCN(CCCOc2cccc(OC(F)(F)F)c2)CC1,·,–,?,?,·,·
SMILES,HepG2 viability,KB-V1 cytotox,KB-3-1 tox,ATXN2 expr inh,TGFb inhibitor,ATXN viability
CC(C)C1Cc2c(sc3[nH]c(=S)n(Cc4ccccc4)c(=O)c23)CO1 (stereo not given),–,?,20.6µM,?,–,–
O=c1c2ccccc2nc(/C=C/c2cccc([N+](=O)[O-])c2)n1CCCO,–,–,–,–,–,–
CC(=O)N[C@H]1[C@H]([C@H](O)[C@H](O)CO)OC(C(=O)O)=C[C@@H]1N=C(N)N,·,·,·,–,·,–
CC(C)n1cc(/C=C/c2cc[n+](C)cc2)c2ccccc21,–,–,1.3µM,?,–,–
O=C(/C=C/c1cccc([N+](=O)[O-])c1)NC(=S)Nc1cccc(NC(=O)c2ccccc2Cl)c1,–,?,16µM,?,–,?
Cc1ccc2cc(C#N)c(SCC(=O)N3CCCc4ccccc43)nc2c1C,–,2.59µM,–,–,–,–
COC(=O)N1C(=O)[C@](c2ccc(Cl)cc2)(C(C)C)N1C(=O)OC,15.8µM,–,–,?,?,31.6µM
Cc1ccc2ccc(C(Nc3ccccc3)c3ccccc3)c(O)c2n1 (stereo not given),·,?,4.11µM,·,·,·
Cc1ccc(-c2nnc(NC3CCCCC3)c3ccccc23)cc1S(=O)(=O)N1CCN(C)CC1,–,23µM,–,?,–,·
Cc1ccc(C)c(C(=O)NCCN(C)C)c1,–,–,–,–,–,–
O=C(CS(=O)(=O)c1cccc2nsnc12)NCc1ccccc1Cl,–,–,–,–,–,–
Cc1cc(/C=N/n2cnnc2)c(C)n1-c1ccc(C(=O)O)cc1,–,–,–,·,–,·
Nc1nc(NCC2CCCO2)nc(Nc2ccc(Cl)cc2)c1[N+](=O)[O-] (stereo not given),–,–,–,–,–,–
Cc1cc(C(=O)OCC(=O)N2CC(=O)Nc3ccccc32)c(C)n1-c1ccccc1,–,16.4µM,–,–,–,–
COc1ccccc1CN1CCN(C2CCN(C(=O)Nc3ccccc3)CC2)C(=O)C1=O,–,–,–,–,–,–
NCCCC[C@H](NC(=O)[C@@H]1CCCN1C(=O)[C@@H]1CSSC[C@H](N)C(=O)N[C@@H](Cc2ccc(O)cc2)C(=O)N[C@@H](Cc2ccccc2)C(=O)N[C@@H](CCC(N)=O)C(=O)N[C@@H](CC(N)=O)C(=O)N1)C(=O)NCC(N)=O,·,·,·,·,·,–
c1ccc(CSc2ncnc3c2ncn3C2CCCCO2)cc1 (stereo not given),–,–,–,–,–,–
CCc1nnc(NC(=O)CSc2nnc3c(C)cc4c(C)ccc(C)c4n23)s1,–,–,4.11µM,–,–,–
COCCNC(=O)c1cc2c(c(-c3cccc(-c4cc5ccccc5o4)c3)n1)[C@H](CCO)N(S(=O)C(C)(C)C)C2 (stereo not given in full),–,18µM,–,–,–,?
COc1cccc(CN2CCC(n3cc(C(=O)NC4CCCC4)nn3)CC2)c1O,·,·,·,·,·,–
CC(=O)c1c(N2CCN(c3ccc(F)cc3)CC2)nc(=S)n(Cc2ccccc2)c1C,–,?,23µM,–,–,–
